Source: PubChem (several laboratories)
Compounds with a hit are over-represented: about 6.9% of the library has one in this group of screens.
M1 agonist: activates the M1 muscarinic receptor | CHO-M1 cells, Fluo-4 calcium fluorescence, agonist mode; active compounds read high | 64,000 tested, 3% active | AID 626 | B-score at 10 µM;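 active = fluorescence rise, raw or as B-score row- and column-corrected plate score, outside the 99.7% band of its plate's samples, either direction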
M1 antagonist: blocks the rat M1 muscarinic receptor response to acetylcholine. P08482. CHO-M1 cells, Fluo-4 calcium, ACh EC80 antagonist mode; active compounds read low. B-score at 10 µM. 64,000 tested, 3.4% active. AID 628;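 active = calcium fluorescence response, raw or row-and-column corrected B-score, differing from the plate sample mean either way at a set confidence level, mostly lower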
HER2 expr 66K: lowers expression of human Her2 kinase; SKBR-3 HER2 protein level, AlphaScreen, 18-24 h; active compounds read low; HER2 level % of control, % at 10 µM; 65,000 tested, 0.69% active; P04626;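 active = HER2 level under 5% of the carrier-only control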;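 note: 100% = DMSO carrier and 0% = 500 nM PU-H71 HSP90 inhibitor; lower value means stronger loss of Her2 protein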
JNK3 blocker: blocks human JNK3 kinase activity. purified JNK3 kinase activity, HTS. AID 746. inhibition, % at 8 µM. P53779. 60,000 tested, 0.61% active; in the data active = inhibition above about 17%;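 note: 0% = DMSO and 100% = reference inhibitor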
FXIa mix inh: blocks human factor XIa in pooled compound mixtures. P03951. purified FXIa, fluorogenic substrate. inhibition, % at 5 µM. 62,000 tested, 0.19% active;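 note: each value is inhibition by a whole ten-compound pool holding the compound; 0% = enzyme with no mixture and 100% = wells lacking enzyme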
FXIIa mix inh: blocks human factor XIIa in pooled compound mixtures; 62,000 tested, 0.2% active; P00748; inhibition, % at 5 µM; purified FXIIa, fluorogenic substrate; AID 684;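 note: 0% = enzyme without compound and 100% = no enzyme blank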
Target sequence (P00748 20-372 limits assumed): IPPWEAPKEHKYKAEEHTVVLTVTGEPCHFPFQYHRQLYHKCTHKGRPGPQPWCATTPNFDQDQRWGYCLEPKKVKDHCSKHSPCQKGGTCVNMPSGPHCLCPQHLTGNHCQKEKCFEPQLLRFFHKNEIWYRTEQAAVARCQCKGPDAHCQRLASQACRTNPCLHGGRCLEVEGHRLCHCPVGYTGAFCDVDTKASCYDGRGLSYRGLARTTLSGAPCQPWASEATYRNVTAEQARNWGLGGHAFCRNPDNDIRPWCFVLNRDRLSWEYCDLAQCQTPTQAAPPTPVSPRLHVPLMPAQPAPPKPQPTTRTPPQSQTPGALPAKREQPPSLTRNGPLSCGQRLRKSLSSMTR
Target sequence (P00748 373-615 limits assumed): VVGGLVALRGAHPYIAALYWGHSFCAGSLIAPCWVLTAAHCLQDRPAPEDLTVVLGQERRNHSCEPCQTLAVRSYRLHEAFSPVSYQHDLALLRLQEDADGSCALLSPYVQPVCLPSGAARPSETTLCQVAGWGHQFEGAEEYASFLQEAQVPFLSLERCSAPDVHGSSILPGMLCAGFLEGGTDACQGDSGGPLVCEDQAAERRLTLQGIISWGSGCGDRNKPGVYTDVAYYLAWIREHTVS
M1 antag confirm: confirmation of rat M1 muscarinic receptor antagonists | calcium response (max-min fluorescence) at 10 µM | 1,700 tested, 43% active | shares compounds with M1 antagonist | CHO-M1 cells, Fluo-4 calcium, ACh EC80 antagonism; active compounds read low;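 active = calcium response below the same-plate mean of wells given acetylcholine alone at its 80%-effect dose, minus 3 SD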;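 note: raw fluorescence intensity difference in arbitrary instrument units and not normalized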
mGluR4 antag: acts on human mGluR4 in M1 antagonist selectivity test; shares compounds with M1 antagonist; CHO-mGluR4 calcium flux, Fluo-4 fluorescence, glutamate EC80; active compounds read low; fluorescence response (max-min) at 10 µM; 1,700 tested, 0.9% active;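 active = fluorescence response below the plate's average for near-maximal glutamate wells, less 3 SD of those wells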;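 note: raw unnormalized fluorescence span taken in the window right after glutamate addition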
The depositor's hits bear a star; . = not tested or not shown. Cut-off read from the data, not from the text of the source, unless noted: active = inhibition above about 20% (passing the limit was not always enough); inactive = the rest.

SMILES | M1 agonist | M1 antagonist | HER2 expr 66K | JNK3 blocker | FXIa mix inh | FXIIa mix inh | M1 antag confirm | mGluR4 antag
O=C(CNC1CCCCCC1)Nc1ccc(S(=O)(=O)NC2CC2)cc1 | -0.96 | -4.8* | 101 | -2 | 0 | -1 | 182* | 255
Cc1ccc(C)c(-n2nnnc2SCC(=O)NCCC2=CCCCC2)c1 | 0.095 | -0.26 | 91 | 4 | 6 | 1 | . | .
Cc1nn(Cc2ccccc2)c(C)c1NC(=O)CSc1nc2sc3c(c2c(=O)n1C)CCC3 | 1.9 | -0.58 | 90 | 5 | 5 | 3 | . | .
Cc1ccc2[nH]c3c(NCCCN4CCCC4=O)ncnc3c2c1 | -0.27 | -0.74 | 84 | 1 | 8 | 22 | . | .
CCOc1ccc(CN2CCNC(=O)C2CC(=O)OC)cc1 (stereo not given) | -0.67 | -2.9* | 110 | 6 | 0 | 2 | 657 | 255
Cc1ccc2c(c1)NC(=O)C(CC(=O)Nc1ccc(CN3CCC(C)CC3)cc1)O2 (stereo not given) | -0.07 | -9.3* | 79 | -7 | 25 | 1 | 14* | 231
CCOC(=O)N1CCN(C(=O)Cc2ccsc2)CC1 | -0.28 | -0.73 | 82 | -3 | 2 | 5 | . | .
COc1cccc(C2/C(=C(/O)c3ccncc3)C(=O)C(=O)N2CCCN2CCOCC2)c1OC (stereo not given) | -0.057 | -0.018 | 69 | -2 | 8 | -3 | . | .
O=C(NC1CCN(Cc2ccccc2)CC1)C1COc2ccccc2O1 (stereo not given) | -0.023 | -4.5* | 118 | -5 | 11 | 2 | 377* | 252
CC(=O)c1ccccc1OCCCN1CCCCC1 | 0.13 | -2.3* | 127 | -2 | 16 | 2 | 356* | 225
CCn1c(SCC(=O)O)nnc1C1CCCCC1 | -0.82 | -4.7* | 85 | 7 | 4 | -14 | 562 | 178
O=C(CSc1nnc(CN2CCOCC2)n1-c1ccccc1)N1CCc2ccccc21 | 0.17 | -0.44 | 146 | -4 | 18 | -20 | . | .
O=C(OCCCN1CCCCC1)c1ccc(O)cc1 | 0.36 | 0.49 | 118 | -3 | 1 | 0 | . | .
CN1C(=O)c2cccc(NC(=O)C3CCCCC3)c2C1=O | 0.23 | -0.54 | 94 | 3 | 2 | 2 | . | .
CC(=O)c1cccc(NC(=O)NC(C)c2ccncc2)c1 (stereo not given) | -0.67 | -0.12 | 107 | -4 | -5 | -3 | . | .
CCCC(O)(CCN1CCOCC1)c1ccc(Br)cc1 (stereo not given) | -0.35 | -3.6* | 116 | -2 | 8 | -4 | 283* | 243
CC1=Nc2ncnn2C(c2ccccc2)/C1=N\O (stereo not given) | -8.7e-05 | 0.051 | 93 | 3 | 5 | -15 | . | .
COc1ccc(-c2[nH]c(-c3cccc(OC)c3)nc2SCC(=O)NCc2ccco2)cc1 | -1.1 | -3.1* | 94 | 1 | 8 | 3 | 574 | 210
CCn1c(=O)c(C(=O)Nn2c(C)nc3ccccc3c2=O)c(O)c2ccccc21 | 0.75 | -14* | 53 | 1 | 14 | -3 | 611 | 192
COc1ccc2cc(CN(Cc3cccnc3)S(=O)(=O)c3ccccc3)c(=O)[nH]c2c1 | 0.94 | -2.4* | 110 | -8 | 0 | 0 | 591 | 242
Cc1nc2ccccc2c2oc(C(=O)NCCN3CCCCC3C)cc12 (stereo not given) | -0.63 | -3.4* | 92 | -2 | 2 | -18 | 354* | 242
COc1ccccc1CNc1ncnc2c1nnn2Cc1ccccc1 | 0.47 | 0.73 | 89 | 2 | . | . | . | .
Cn1c(=O)c2c(nc3sccn32)n(C)c1=O | 0.74 | 0.25 | . | . | 8 | 2 | . | .
Cc1ccc(-c2nc(C(=O)NC3CCCCCC3)no2)cc1 | 0.72 | -0.3 | 97 | -2 | 5 | 0 | . | .
C=CCn1c(C)cc(C(=O)CSc2nnc(-c3cccc(S(=O)(=O)N(CC)CC)c3)o2)c1C | 1.9 | 0.49 | 83 | 2 | -1 | 3 | . | .
SMILES | M1 agonist | M1 antagonist | HER2 expr 66K | JNK3 blocker | FXIa mix inh | FXIIa mix inh | M1 antag confirm | mGluR4 antag
O=C(Nc1ccc(Br)c(Cl)c1)C1CC1 | 0.7 | -6.2* | 121 | 1 | 5 | 4 | 626 | 237
O=C(c1ccc(=O)oc1)N1CCN(C(c2ccccc2)c2ccccc2)CC1 | 0.42 | -2.7* | 106 | 3 | . | . | 319* | 236
CCOC(=O)C1CCCN(c2nc3ccccc3nc2C(C#N)C(=O)OC(C)C)C1 (stereo not given) | 2.2 | -0.12 | 78 | 3 | . | . | . | .
CCOC(=O)Cc1nc2ccccc2[nH]1 | 0.43 | -4.1* | 96 | -3 | 4 | 8 | 656 | 169
CCn1cc(C(=O)Nn2cnnc2)c(=O)c2ccc(C)nc21 | -0.08 | 0.58 | 91 | 4 | 6 | -7 | . | .
COCC(C)n1c(SCC(=O)NC(=O)Nc2ccc3c(c2)OCCO3)nc2ccccc2c1=O (stereo not given) | 0.89 | 0.21 | 131 | -9 | -19 | 6 | . | .
CN1C(=S)SC(/[N+]([O-])=C\c2cccs2)C1(C)C (stereo not given) | 0.68 | -8* | 83 | 0 | 5 | -17 | 610 | 243
CCOC(=O)N1CCN(C(=O)C(C)(C)Oc2ccc(Cl)cc2)CC1 | -0.25 | -2.6* | 100 | -3 | 9 | 2 | 525 | 213
Cn1c(=O)cc(OCCCC(=O)NCc2ccccn2)c2ccccc21 | 2 | 0.15 | 115 | 4 | 6 | 14 | . | .
Cc1cc(C)c(S(=O)(=O)N2CCCCC2)c(C)c1-n1ncnn1 | 1.5 | -0.23 | 106 | 2 | 2 | 19 | . | .
CC1CCCCN1C(=O)CSc1nnc(-c2ccc(Cl)s2)o1 (stereo not given) | . | . | 86 | 5 | 8 | 2 | . | .
Cc1cccc(NC(=O)c2ccccn2)c1C | 0.83 | -1.9* | 112 | 1 | 4 | 2 | 658 | 256
CCOC(=O)c1nnc2cc(-c3ccccc3)nn2c1C | 0.79 | -2.6* | 71 | 5 | 7 | 10 | 640 | 231
COc1ccccc1N1CCN(C(=O)c2sc3nc(-c4ccc(F)cc4)cn3c2C)CC1 | 1.1 | -0.16 | 96 | -1 | -1 | -17 | . | .
O=S(=O)(c1cccs1)N1CCN(CC(O)COc2cc(Cl)ccc2Cl)CC1 (stereo not given) | 3 | -1.5 | 67 | 7 | 3 | 7 | . | .
Cn1c(C(=O)NCCCN2CCCCCC2)cc2c(=O)n(C)c3ccccc3c21 | -0.039 | -3.2* | 89 | 0 | 6 | 11 | 511* | 190
O=C(O)c1cc(-c2cccs2)nc2cc3c(cc12)OCCO3 | -0.83 | -0.77* | 71 | 2 | -13 | 12 | 686 | 220
O=c1c(/C=N/O)coc2ccc3ccccc3c12 | -0.31 | -0.63 | 91 | 1 | 6 | 4 | . | .
O=C1c2ccccc2CN1CCNS(=O)(=O)c1ccc(Cl)cc1 | -0.063 | -1.8* | 111 | 2 | -3 | 8 | 674 | 261
COc1ccc(CNC(=O)CN(CC2CCCO2)C(=O)CNS(=O)(=O)c2ccc(C)cc2)cc1 (stereo not given) | -0.4 | 0.73 | 97 | 2 | 2 | 14 | . | .
